From PubChem BioAssay come the findings set out here.

Results with a measured potency or affinity are listed apart. Activity calls are given as the source filed them. The rule behind the calls is not given here.

The target in this assay is Plasmodium falciparum protein kinase 6 (PK6, PF3D7_1337100) (UniProt Q8IDW1). Nature of the assay: PfPK6 kinase inhibitors, biochemical, TCAMS library (AID 1159586). The following applies: recombinant PfPK6, Kinase-Glo ATP depletion luminescence. For orientation: In Kinase-Glo more light means more ATP remaining.
Sequence of Plasmodium falciparum protein kinase 6 (PK6, PF3D7_1337100) (Q8IDW1 1-305): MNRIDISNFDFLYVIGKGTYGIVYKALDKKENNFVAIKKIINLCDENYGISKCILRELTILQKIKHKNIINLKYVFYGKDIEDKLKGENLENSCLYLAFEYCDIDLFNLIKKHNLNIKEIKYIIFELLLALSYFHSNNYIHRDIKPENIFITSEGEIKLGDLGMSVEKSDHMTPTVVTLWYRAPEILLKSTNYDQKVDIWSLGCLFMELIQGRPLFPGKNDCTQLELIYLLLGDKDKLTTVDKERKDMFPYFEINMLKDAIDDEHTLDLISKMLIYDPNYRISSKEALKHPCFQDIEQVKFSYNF
With `Cc1ccc2[nH]c(C)c(Br)c(=O)c2c1`, the outcome was inactive. In the case of `NC(=O)c1cccc(CNCc2ccc(-c3cccc(-c4nc5ccccc5[nH]4)c3)cc2)c1`, the outcome was inactive. In the case of `O=C(Nc1cc2cc(-c3ccc(CN4CCCCC4)cc3)ccc2n2cnnc12)NC1CCCC1`, the outcome was inactive. As to `CN1CCC(NCc2ccc(-c3ccc(Cl)cc3)cc2)CC1`, the outcome was inactive. For the compound `CCCNc1ccc2nccc(CCN3CCC(NCc4ccc5c(n4)NC(=O)CS5)CC3)c2n1`, the outcome was inactive. Turning to `COc1cc2c(C3CCN(CC4CCN(C(=O)/C=C/c5ccc(Cl)c(Cl)c5)CC4)CC3)c[nH]c2cn1`, the outcome was inactive. For the compound `COc1cccc(CNC[C@@H](O)[C@H](Cc2ccccc2)NC(=O)c2cc(NC(C)C)cc(N3CCCCS3(=O)=O)c2)c1`, the result was inactive. On to `COc1ccc(NC(=O)/C=C/c2ccccc2Cl)cc1OCCN1CCC(N2CCCC2)CC1`, for which the result was inactive.

For `Clc1ncnc2scc(-c3ccc(Br)cc3)c12`, the result was inactive. Take `Cc1cccc(Nc2nc(C)cc(N3CCCN(CC4CCCCC4)CC3)n2)c1`: the result was inactive. For `O=C(Nc1ccc2c(c1)OCO2)c1cc(-c2cccnc2)cnc1NCc1ccc2c(c1)OCO2` the value was “inactive”; for `Cc1ccnc(NC(c2cccc(Cl)c2Cl)c2ccc3cccnc3c2O)c1` (stereo unspecified), “inactive”.

Consider `O=C(Nc1cccc(CN2CCCN(Cc3ccc(O)cc3)CC2)c1)c1cc(F)cc(F)c1`, for which the outcome was inactive. Consider `NC1=NC(c2ccccc2)(c2ccccc2)C(=O)N1Cc1ccc(-c2cccnc2)cc1`, for which the result was inactive. Take `CN1CCN(c2cccc(Nc3nccc(NCC(O)c4ccccc4)n3)c2)CC1` (stereo unspecified): the outcome was inactive. Regarding `CCC(C)(C)c1ccc(N2C(N)=NC(N)=NC2(C)C)cc1`, the outcome was inactive.
